Bioassay records from PubChem.
Most compounds without a hit are left out; they make up all but 1.1% or so of the library.
Mtb betalactam – beta-lactam sensitization of Mtb H37Rv. inhibition, % at 25 µM. M. tuberculosis H37Rv growth with meropenem, percent inhibition. 0.27% of 330,000 active; call rule not given here;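 further: growth measured after seven days incubation then overnight dye step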
SSB-PriA inh – K. pneumoniae PriA-SSBct interaction inhibition. AlphaScreen SSBct-PriA binding, biotinylated peptide. inhibition, % at 33 µM. 0.6% of 430,000 active; in the data active means inhibition mostly above about 37%, no sharp cut-off; inactive means mostly below about 20%
UGM FP inh – Mtb UDP-galactopyranose mutase inhibition | purified UGM, fluorescence polarization probe displacement | inhibition, % at 10 µM | P9WIQ1 | 0.06% of 320,000 active; in the data active means inhibition above about 10%, passing the limit was not always enough
RecA intein inh – Mtb RecA intein splicing inhibition; inhibition, % (no concentration beside the values); 0.75% of 290,000 active; cell-free RecA intein splicing, fluorescence; AID 2221; in the data active means inhibition above about 30%
Target sequence (P9WHJ3 whole entry, looked up): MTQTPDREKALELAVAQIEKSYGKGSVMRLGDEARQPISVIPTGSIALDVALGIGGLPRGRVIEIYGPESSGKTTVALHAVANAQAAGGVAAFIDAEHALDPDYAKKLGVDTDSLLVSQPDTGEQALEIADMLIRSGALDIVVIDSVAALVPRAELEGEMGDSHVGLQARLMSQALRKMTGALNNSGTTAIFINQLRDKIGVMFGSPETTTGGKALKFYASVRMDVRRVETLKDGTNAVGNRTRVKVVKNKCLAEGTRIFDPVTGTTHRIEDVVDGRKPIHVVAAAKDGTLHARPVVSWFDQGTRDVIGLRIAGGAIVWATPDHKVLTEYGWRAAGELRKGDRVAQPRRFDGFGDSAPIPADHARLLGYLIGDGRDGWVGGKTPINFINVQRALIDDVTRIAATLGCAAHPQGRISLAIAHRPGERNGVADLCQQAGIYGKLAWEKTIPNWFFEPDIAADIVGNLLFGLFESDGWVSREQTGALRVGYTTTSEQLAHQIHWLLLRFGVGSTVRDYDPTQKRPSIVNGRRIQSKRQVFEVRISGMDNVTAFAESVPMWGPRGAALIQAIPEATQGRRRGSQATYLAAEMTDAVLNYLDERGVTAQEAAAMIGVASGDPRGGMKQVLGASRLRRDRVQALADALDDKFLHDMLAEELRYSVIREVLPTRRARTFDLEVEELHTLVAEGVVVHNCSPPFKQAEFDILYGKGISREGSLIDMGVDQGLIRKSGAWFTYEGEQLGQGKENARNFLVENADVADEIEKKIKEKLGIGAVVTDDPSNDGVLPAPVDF
Rv3671c protease – inhibitors of M. tuberculosis serine protease Rv3671c. 0.048% of 320,000 active. inhibition, % at 5.96 µM; in the data active means inhibition above about 38%;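 further: extracellular domain of Rv3671c used as enzyme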
Numbers stand for hits; i = inactive; ? = inconclusive; nt = no result shown; ! = a repeat was not active.

SMILES	Mtb betalactam	SSB-PriA inh	UGM FP inh	RecA intein inh	Rv3671c protease
NC(=S)NN=Cc1coc2ccc(Br)cc2c1=O	nt	i	nt	nt	nt
CCOC(=O)C1=C(Cc2ccc(OC)cc2)C(=O)c2ccccc2C1=O	nt	i	nt	nt	nt
O=[N+]([O-])c1ccc(Sc2cccc3cccnc23)c([N+](=O)[O-])c1	?	87	i	i	i
N#Cc1c(N)sc(=S)c2c1CCCC2	i	65	i	i	i
Cc1cc(CNS(=O)(=O)CC23CCC(CC2=O)C3(C)C)c(C)o1 (stereo unspecified)	nt	i	nt	nt	nt
CN(C)c1ccc2nc3c(=O)[nH]c(=O)nc-3n(CC(O)C(O)C(O)CO)c2c1 (stereo unspecified)	i	i	61	i	i
Cc1cc(C(=O)Nc2nc(-c3ccccn3)cs2)no1	nt	75.0	nt	nt	nt
Cc1ccc(-n2nc(C(=O)NN)c(C)c(C#N)c2=O)cc1Cl	i	i	i	i	i
Cc1cc(C(=O)OCC(=O)Nc2c(Cl)cccc2Cl)c(C)o1	i	i	10	nt	i
Cc1nc2cc(NC(=O)c3ccc([N+](=O)[O-])s3)ccc2s1	i	i	i	i	i
O=C(Nc1cccc(-c2csc(Nc3ccc(F)cc3F)n2)c1)c1ccno1	nt	i	nt	nt	nt
CN1C(=O)c2ccc(NC(=O)c3ccc(S(=O)(=O)N4CCc5ccccc54)cc3)cc2C1=O	nt	i	nt	nt	nt
Cc1cc(C(O)CCNC(=O)c2cnoc2C)c(C)o1 (stereo unspecified)	nt	i	nt	nt	nt
COc1cc(C=NO)nc(-c2ccccn2)c1	nt	83.4	nt	nt	nt
O=C(Nc1ccccc1Cc1nc(-c2cccs2)no1)c1cc(-c2ccco2)on1	nt	i	nt	nt	nt
O=[N+]([O-])c1ccc(N2CCCCC2)cc1O	nt	73.8	nt	nt	nt
CN(C)S(=O)(=O)c1ccc(Cl)c(C(=O)Nc2ccccc2[N+](=O)[O-])c1	i	i	i	i	i
CN(C)S(=O)(=O)c1cccc(NC(=O)CNCc2ccccn2)c1	i	50	i	i	i
CCOc1ccc(C=Nc2cccc3ncccc23)cc1	i	77	i	i	i
CN(C)C(=O)c1ccc(N=Nc2c(O)c3ccccc3[nH]c2=O)cc1	nt	i	nt	nt	nt
CCOC(=O)CNC(=O)CSc1nnc(C)c(=O)[nH]1	i	i	i	i	i
Cc1nc(-c2ccccn2)n[nH]1	nt	99!	nt	nt	nt
COc1ccccc1NC(=O)N1CCN(c2ccc(-c3ccc(C)cc3C)nn2)CC1	nt	i	nt	nt	nt
CCN(CC)c1ccc(C=NNC(=O)CNC(=O)/C=C/c2ccco2)cc1	nt	i	nt	nt	nt
Cn1c(=O)oc2cc(S(=O)(=O)N3CCC(C(=O)N4CCN(c5ccccc5)CC4)CC3)ccc21	i	i	i	nt	i
SMILES	Mtb betalactam	SSB-PriA inh	UGM FP inh	RecA intein inh	Rv3671c protease
c1ccc(C2=NNC(c3ccccn3)=NN2)nc1	i	82.0!	i	i	i
CC(=O)Nc1ccc(C(=O)Nc2nc(-c3ccccn3)cs2)cc1	i	77.8	i	i	i
O=[N+]([O-])c1ccc(NNC(=S)NC2CCS(=O)(=O)C2)c([N+](=O)[O-])c1 (stereo unspecified)	nt	51	nt	nt	nt
CCc1c(C)nc(-n2nc(C)cc2N)[nH]c1=O	nt	93	nt	nt	nt
Cc1cc(C)nc(N=C(N)Nc2cccc(OCc3ccccc3)c2)n1	nt	i	nt	nt	nt
O=C(NC(c1ccccc1)c1ccccc1)N(CCc1cccs1)C1CC1	nt	i	nt	nt	nt
CC(C)(C)C1CC=C2C(C#N)=C(N)C(C#N)(C#N)C(c3cccs3)C2C1 (stereo unspecified)	i	nt	i	i	i
NC(=NNC(=O)c1cccs1)c1cc2ccccc2oc1=O	nt	i	nt	nt	nt
CN(C)CCCNC(=O)c1ccc(-c2cc(O)c3ncccc3c2)cc1	i	83.3	i	nt	i
Oc1cc(Nc2ccncc2)cc2cccnc12	i	103.9	i	nt	i
CN1CCN(C2=C(Cl)C(=O)N(c3cccc(Cl)c3)C2=O)CC1	i	i	i	i	i
O=C1c2ccccc2C(=O)c2[nH]cnc21	i	i	i	i	nt
O=C(N1Cc2cnc(N3CCOCC3)nc2C1)C1(c2ccc(Cl)cc2)CCCC1	nt	i	nt	nt	nt
Oc1cc(NCCc2cccnc2)cc2cccnc12	i	85.3	i	nt	i
CS(=O)(=O)n1nc(-c2ccc(Cl)cc2)nc1N	i	i	i	i	i
O=C(Nc1nc(-c2ccccn2)cs1)c1ccc(Cl)c([N+](=O)[O-])c1	nt	i	nt	nt	nt
COc1ccccc1N1CCN(S(=O)(=O)CCNC(=O)COc2cccc(C)c2)CC1	nt	i	nt	nt	nt
COc1cc(Br)cc2cc(C(=O)Oc3cccc4cccnc34)c(=O)oc12	nt	89.0	nt	nt	nt
CC(=O)C(Sc1ncnc2c1nnn2-c1ccc(F)cc1)C(=O)N(C)C (stereo unspecified)	i	i	i	39.8	i
O=C(NCCC1=CCCCC1)C(=O)NC[C@@H](c1ccco1)N1CCc2ccccc21	nt	i	nt	nt	nt
CCN(CC)S(=O)(=O)c1ccc(Cl)c(C(=O)Nc2ccc(Cl)cc2[N+](=O)[O-])c1	i	43	i	i	i
O=C(NCC1CCN(C(=O)c2ccoc2)CC1)c1c(F)cccc1Cl	nt	i	nt	nt	nt
O=C(CSc1ccc(-c2ccccn2)nn1)N1CCCc2ccccc21	i	62.2!	i	i	i
NS(=O)(=O)c1ccc(NN=C/C=C/c2ccccc2[N+](=O)[O-])cc1	nt	48	nt	nt	nt
OCCN(CCO)c1ccc(C(c2ccccc2Cl)c2ccc(N(CCO)CCO)cc2Cl)c(Cl)c1	i	i	nt	32	i
SMILES	Mtb betalactam	SSB-PriA inh	UGM FP inh	RecA intein inh	Rv3671c protease
O=C(CC1CCCC1)NCC1CCN(c2ncccn2)CC1	nt	i	nt	nt	nt
CCOC(=O)/C(C#N)=C\c1ccc(O)c(OC)c1	i	i	i	40	i
CCCCCc1cc(=O)oc2c(C(CCN3CCCCC3)c3ccc(OC)cc3)c(OC)cc(OC)c12 (stereo unspecified)	i	i	i	i	i
OCCCn1c(-c2ccccc2)csc1=Nc1ccccc1	i	42.1	i	i	i
c1ccc(-c2c(-c3ccccc3)n(Cc3ccco3)c3ncnc(NCCCn4ccnc4)c23)cc1	i	51.6	i	i	i
CCOc1ccc(-n2ccnc2SCC(=O)N2CCCc3ccccc32)cc1	i	i	i	i	i
Cc1ccc(C(=O)Nc2nc(-c3ccccn3)cs2)cc1	nt	78.0	nt	nt	nt
CCOC(=O)c1csc(NC(=O)c2ccc(S(=O)(=O)N3CCc4ccccc43)cc2)n1	nt	i	nt	nt	nt
c1ccc(Oc2nc(-c3ccccn3)nnc2-c2ccccc2)cc1	nt	103	nt	nt	nt
CC1=NNC(=O)/C1=C\c1cn(-c2ccccc2)nc1-c1ccc(Cl)cc1	i	i	i	90	i
CCSc1ccc(C(=O)Nc2nccs2)cc1	nt	64	nt	nt	nt
Nc1ccc(Br)c2cccnc12	i	i	i	i	i
COc1cnc(-c2ccccn2)nc1Sc1ccccc1	i	i	i	i	i
O=C(NCCn1ccnc1-c1ncccn1)C1CC(=O)N(c2ccc(F)cc2)C1 (stereo unspecified)	nt	116.0	nt	nt	nt
O=C(Nc1nc(-c2ccccn2)cs1)c1cc(-c2ccco2)[nH]n1	nt	65.8	nt	nt	nt
O=C1c2ccccc2-c2nnc(-c3ccc(O)cc3)cc21	i	i	i	49	i
CC(C)(C)c1cc(NC(=O)CCl)n(-c2ccccc2)n1	i	i	i	38	i
CC(=NNC(=O)Cn1cc([N+](=O)[O-])cn1)c1ccc(O)cc1	nt	i	nt	nt	nt
COc1cc(-c2ccc(SCC(=O)NC3CCCC3)nn2)cc(OC)c1OC	nt	i	nt	nt	nt
O=S(=O)(O)c1cc(O)c(N=Nc2ccc(O)cc2O)c2ccccc12	nt	87.2	nt	nt	nt
CCOC(=O)C(C=Nc1cc(C)nn1-c1ccccc1)=C(C)O	nt	i	nt	nt	nt
C=C(C)C(=O)Nc1cccc(C2=NOC3(C2)C[C@@H](C(N)=O)N(C(=O)CCCCC)C3)c1 (stereo partly specified)	i	61.4	i	i	i
Cc1ccc2sc(N(CCN(C)C)C(=O)c3ccc4c(c3)OCCO4)nc2c1C	nt	40	nt	nt	nt
Cc1[nH][nH]c(=O)c1C(c1ccc(O)c([N+](=O)[O-])c1)c1c(C)[nH][nH]c1=O	i	i	i	i	i
O=C(NN=C(Cc1ncc[nH]1)c1ccccc1)c1ccncc1	nt	48	nt	nt	nt
COc1ccc(CC(=O)N(CCN2CCOCC2)c2nc3ccc(SC)cc3s2)cc1OC	nt	29	nt	nt	nt
Oc1ccc(CNc2ccccc2)c2cccnc12	i	i	i	nt	i
O=C1C(Cl)=C(N2CCCCCC2)C(=O)N1c1ccccc1Cl	?	i	i	i	i
